Shown are actives, neighbours in structure and some others; about 2.4% of the full set was active somewhere.
ANO1 block = blocks the mouse calcium-activated chloride channel TMEM16A | normalized B-score (activity score, 25-100; higher = stronger inhibition) at 10 µM | HEK293 TMEM16A/YFP iodide influx fluorescence, ionomycin | 310,000 tested, 1.2% active | AID 588511;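 active = ratio plate-corrected score three or more library SD toward inhibition, starting fluorescence score within five deviations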;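 also: score derived from kinetic fluorescence span divided by baseline fluorescence per well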
Target sequence (Q8BHY3 whole entry, looked up): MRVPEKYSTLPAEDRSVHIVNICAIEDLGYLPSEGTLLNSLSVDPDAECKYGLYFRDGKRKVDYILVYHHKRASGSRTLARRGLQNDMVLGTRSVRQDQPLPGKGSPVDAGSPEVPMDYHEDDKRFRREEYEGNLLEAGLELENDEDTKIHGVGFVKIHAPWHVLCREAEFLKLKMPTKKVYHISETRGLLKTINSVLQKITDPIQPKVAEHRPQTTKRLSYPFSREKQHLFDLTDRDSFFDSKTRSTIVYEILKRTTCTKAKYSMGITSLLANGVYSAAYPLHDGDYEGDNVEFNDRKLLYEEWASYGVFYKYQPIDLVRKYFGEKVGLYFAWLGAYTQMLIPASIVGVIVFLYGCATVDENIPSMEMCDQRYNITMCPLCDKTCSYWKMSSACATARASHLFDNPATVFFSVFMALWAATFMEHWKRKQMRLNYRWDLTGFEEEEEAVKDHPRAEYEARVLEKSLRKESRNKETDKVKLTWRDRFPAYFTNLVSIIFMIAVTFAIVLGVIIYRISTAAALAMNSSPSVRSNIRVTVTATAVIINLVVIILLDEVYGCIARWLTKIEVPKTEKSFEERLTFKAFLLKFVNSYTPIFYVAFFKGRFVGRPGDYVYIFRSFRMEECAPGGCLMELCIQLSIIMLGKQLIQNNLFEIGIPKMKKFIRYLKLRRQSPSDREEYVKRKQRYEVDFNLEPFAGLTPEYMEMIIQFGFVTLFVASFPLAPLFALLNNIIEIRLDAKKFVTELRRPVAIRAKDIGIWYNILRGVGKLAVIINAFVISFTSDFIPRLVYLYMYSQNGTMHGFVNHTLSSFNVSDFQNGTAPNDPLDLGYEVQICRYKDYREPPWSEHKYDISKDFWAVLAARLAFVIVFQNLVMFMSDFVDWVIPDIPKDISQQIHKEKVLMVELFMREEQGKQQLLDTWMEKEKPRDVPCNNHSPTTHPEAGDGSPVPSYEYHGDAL
TMEM16A act = activators or potentiators of mouse TMEM16A chloride channel. Q8BHY3. HEK293 TMEM16A/YFP-H148Q/I152L, iodide quench fluorescence; stronger effect = lower value. B-score at 10 µM. 340,000 tested, 0.3% active. AID 623877;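 active = fluorescence-ratio B-score plate-corrected deviation score at least 3 library SD below zero, with starting fluorescence score within 5 deviations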;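 also: channel opened by trigger with iodide after compound preincubation; score built on the fluorescence ratio of max minus min over baseline; more negative score means more quench and so TMEM16A activation or potentiation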
CHT PAM = human CHT allosteric activation | CHT-expressing cells, membrane potential dye, choline EC20; stronger effect = higher value; LV-AA mutant CHT in HEK293 cells | B-score at 10 µM | 310,000 tested, 0.49% active;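 active = initial fluorescence not abnormally high and integrated response B-score, plate-corrected, over 3 SD above library mean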
CHT inh = inhibits the human high affinity choline transporter; B-score at 10 µM; Q9GZV3; CHT-expressing cells, membrane potential dye, choline response; stronger effect = lower value; AID 488975; 310,000 tested, 0.86% active;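 active = B-score over 3 SD under the library average, and starting fluorescence ratio not unusually high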;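 also: choline stimulus applied at its EC90 after an EC20 pre-addition; B-score computed on integrated fluorescence ratio after choline addition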
* marks the source's active call; other numbers are inactive results; i = inactive; nt = no result given; ! = repeats disagree.

SMILES	ANO1 block	TMEM16A act	CHT PAM	CHT inh
CCC(C(=O)NC1CCN(C)CC1)c1ccccc1 (stereo not given)	i	i	i	i
Cc1ccc(Cn2c(=N)n(CC(=O)c3ccccc3)c3ccccc32)cc1	25*	i	i	i
CC1CCCCC12NC(=O)N(CC(=O)OCc1cccc(F)c1)C2=O (stereo not given)	nt	-20*	nt	nt
COc1ccc(C(=O)C2CCCN(C(=O)c3ccc4cc[nH]c4c3)C2)c(C)c1 (stereo not given)	i	-13*	i	i
COc1cc(/C=N/N=C(N)N)ccc1OCc1ccc(Cl)cc1	100*	i	i	i
CC(=O)Oc1ccc(-c2nc(-c3cccnc3)no2)cc1	i	-15*	i	i
CN1C(=O)/C(=C/c2cn(CC(=O)N3CCCCC3)c3ccccc23)NC1=S	i	-6.2*	i	i
COc1ccc(/C=N/Nc2nnc(Cc3ccc(OC)c(OC)c3)c(=O)[nH]2)cc1	i	i	i	i
C=CCN1C=CC(=CC=C(C#N)C#N)C=C1	i	-7.7*	i	i
CCOC(=O)c1cc(C)nc(SC)c1C#N	i	i	i	i
COCCCNC(=O)C1CC(=O)N(Cc2ccc(OC)cc2)C1 (stereo not given)	i	i	i	i
CCOC(=O)c1cnn(-c2ccc(NS(=O)(=O)c3ccc(Cl)cc3)cc2)c1C(F)(F)F	100*	i	i	i
CC(OC(=O)C1=COCCO1)C(=O)c1ccc(C(C)(C)C)cc1 (stereo not given)	nt	i	nt	nt
Clc1cccc(Cl)c1/C=C/c1nc2ccccc2[nH]1	25*	i	i	i
CC(=O)Nc1ccc(S(=O)(=O)Oc2ccc3c(c2)C(C)=CC(C)(C)N3)cc1	25*	nt	i	i
O=S(=O)(c1cc(Cl)sc1Cl)N1CCCC1	i	i	i	i
N#Cc1c(Cl)nsc1NC(=O)c1ccccc1	100*	i	i	i
Cc1ccn2cc(-c3ccc4c(c3)NC(=O)CO4)nc2c1	i	i	i	i
CC(=O)Nc1ccc(S(=O)(=O)NCC2CCC(C(=O)N3CCCCC3)CC2)cc1 (stereo not given)	i	i	i	i
COc1ccc(CNC(=S)N/N=C(/C)c2ccccc2)cc1	25*	i	i	i
Cc1ccccc1C(=O)N1CCc2cc(-c3csc(NC(=O)CN4CCCC4)n3)ccc21	25*	i	i	i
N=c1c(C(=O)NC2CCCCC2)cc2c(=O)n3ccccc3nc2n1CCc1ccccc1	i	i	7.3*	i
S=C(NCCC(c1ccccc1)c1ccccc1)Nc1ccc(Cl)cc1	100*	i	i	i
Cc1ccc(NC(=O)C(c2ccccc2)C2CCCC2)cc1 (stereo not given)	nt	i	nt	nt
O=C1CSc2ccc(C(=O)Nc3cccc(S(=O)(=O)Nc4ccc(Br)cc4)c3)cc2N1	i	i	i	i
SMILES	ANO1 block	TMEM16A act	CHT PAM	CHT inh
NC(=O)C1=C(c2ccccc2)c2ccccc2C1=O	nt	-6.3*	nt	nt
CCOC(=O)c1cnc(-n2nc(C)cc2C)nc1NC1CCCCC1	100*	i	i	i
COc1ccc(O)c(C(=O)c2cc(C#N)c(=O)n(-c3ccc(Cl)cc3)c2)c1	i	-4.6*	i	i
COc1ccc(OC)c(/C=N\NC(=O)CSc2nnc(CCCc3ccc(OC)c(C)c3)o2)c1	100*	i	i	i
CC1CN(S(=O)(=O)c2ccc(NC(=O)c3cc(-c4ccccc4O)n[nH]3)cc2)CC(C)O1 (stereo not given)	i	i	i	i
CCN(CC)c1ccc(CNc2nc3ccccc3n2CCN2CCCCC2)cc1	100*	i	i	i
Cc1cccc(CCN2C(Nc3ccccc3)=NC[C@@H]2CC(C)C)c1	i	-6.1*	i	i
Cc1cc(C)cc(-n2cccc2/C=C2/C(=N)N3C(=NC2=O)SN=C3S(C)(=O)=O)c1	100*	i	i	i
CC(=O)c1ccc(NC(=O)CN2c3cccc4cccc(c34)S2(=O)=O)cc1	nt	-4.7*	nt	nt
O=C(c1ccco1)[C@@H]1[C@@H]2C(=O)N(c3ccc(F)cc3)C(=O)[C@@H]2[C@H]2C=Cc3ccccc3N21	i	i	i	i
CCc1ccc2oc(=O)cc(CN(C)Cc3ccccc3)c2c1	100*	i	i	i
Cc1nc2sccn2c1-c1csc(NCc2ccccc2)n1	25*	i	i	i
COc1ccccc1C1/C(=C(/O)c2ccccc2)C(=O)C(=O)N1CC(C)C (stereo not given)	i	i	i	i
COc1cc(/C=C(\C#N)c2nc3ccccc3s2)cc([N+](=O)[O-])c1O	nt	-16*	nt	nt
CCNC(=O)/C(C#N)=C/c1c(N2CCN(c3cccc(Cl)c3)CC2)nc2c(C)cccn2c1=O	i	i	i	i
CC(=O)Nc1ccccc1OCC(=O)c1cc(C)n(Cc2cccs2)c1C	100*	i	i	i
O=C(NC1CCCCC1)C(c1ccco1)N(C(=O)C(F)(F)F)C1CC1 (stereo not given)	i	-5.9*	i	i
O=C(C1=NN[C@@H]2C(=O)N(c3ccccc3C(F)(F)F)C(=O)[C@H]12)c1cnccn1	i	i	i	i
Cc1ccc(N2CCN(S(=O)(=O)N3CCCCC3)CC2)cc1Cl	i	i	i	i
COC(=O)c1cc2oc3ccccc3c2n1Cc1ccccn1	i	i	i	i
COc1ccc(C2CCCN2CC(O)COc2ccccc2C(C)C)cc1 (stereo not given)	i	i	10*	i
COc1cccc(-c2nc(-c3ccccc3)c(-c3ccccc3)[nH]2)c1OCC(=O)O	i	i	i	-6.6*
COc1ccc(CCNC(=O)C2CCCCC2C(=O)O)cc1OC (stereo not given)	i	nt	i	i
Cc1ccc(S(=O)(=O)c2c(C)nn(C(C)(C)C)c2OC(=O)C2CCCC2)cc1	25*	i	i	i
C=CCn1c(SCC(=O)NCc2ccco2)nnc1C1CCCCC1	i	i	i	i
SMILES	ANO1 block	TMEM16A act	CHT PAM	CHT inh
Cc1cccc(NC(=O)c2cnc3sccn3c2=O)c1	i	i	i	i
COc1ccccc1N1CCN(C(=O)CSc2nc3ccccc3[nH]2)CC1	25*	i	i	i
CCc1nc(NC(C)C)c2oc3ccccc3c2n1	i	i	i	i
COc1ccccc1N1CCN(CCCN2CC(=O)N3CCCCC3C2=O)CC1 (stereo not given)	nt	i	nt	nt
CC1=C/C(=N\OS(=O)(=O)c2ccccc2)C(C(C)C)=CC1=O	i	-5*	i	i
N#Cc1cc(N2CCCCC2)c([N+](=O)[O-])cc1C#N	i	i	i	i
CCN(CC)C(=O)c1ccc(Nc2nnc(C)c3ccccc23)cc1	i	i	i	i
Cc1ccc(NC(=O)C2CCN(S(=O)(=O)c3ccc4c(c3)oc(=O)n4C)CC2)cc1	i	i	i	i

From PubChem BioAssay
